Results on 104 compounds are retold here after ChEMBL document CHEMBL3988442, “University of Dundee, Small-Polar-MMV Screening Library” (2021).

Molecules are shown by their SMILES. Out of some 48,000 compounds screened, about 13,000 (27%) showed an effect of 50% or more. Some of the results follow.

The test system of this test is Wolbachia pipientis. The test is described as follows: Anti-Wolbachia Cell-Based Screen. It is filed as functional. The arrangement: scale not given: in the data most compounds retested in dose-response had high values. Particulars: 5 µM.
As to `COCc1nnc(C(=O)N(C)Cc2cnc3ccccn23)o1`, the “Percent Effect” value is given as -16.21%.
As to `CCCc1n[nH]c(C2CN(CC(=O)N(C)Cc3ccco3)CCO2)n1` (centres undefined), the “Percent Effect” value is recorded as -31.39%.
In the case of `O=C(NCc1cccc(F)c1)c1cccc(C(=O)N2CCCC2)n1`, the “Percent Effect” value was 8.268%.
On to `CCO[C@@H]1CCN(c2ccc(C)nn2)[C@@H]1Cc1cnn(C)c1`, for which the “Percent Effect” value was found to be 109.6%.
As for `CCN1CCCC(CN(C)c2nccc(-c3ccc(C)nc3C)n2)C1` (centres undefined), the figure is 89.59%; as for `N#Cc1ccc(NCc2cccc(COC3CCOCC3)c2)nc1`, -4.004%.
Turning to `COCc1ccc(CNc2cncc(-n3cccn3)n2)cc1`, the “Percent Effect” value was found to be 105.5%.
With `CCc1ccccc1NC(=O)N1CCn2cnc(COC)c2C1`, the “Percent Effect” value turned out to be 1.009%.
For `CCC(C)CNc1ccc2oc(COC)nc2c1` (centres undefined), the “Percent Effect” value is on record as -9.605%.
Consider `Cn1ccnc1CCNS(=O)(=O)c1cccnc1`, for which the “Percent Effect” value turned out to be 3.045%.
Turning to `CC(C)(C)C(=O)NCCC(=O)NCCc1ccn(-c2ccccc2)n1`, the “Percent Effect” value worked out at 101.3%.
Consider `Cc1cccc2c1nc(CCO)n2-c1ccc(N)nc1`, for which the “Percent Effect” value amounted to -17.09%.
`O=C(CCNc1ncccn1)NCCc1ccn(-c2ccccc2)n1`: the “Percent Effect” value is 0.9035%.
As for `CCc1noc(CC)c1CNC(=O)Nc1cccc(C(=O)N(C)C)c1`, the “Percent Effect” value turned out to be 14.38%.
The same measure for `Cc1nccc(C2CN(S(=O)(=O)N(C)C)C2)n1`: 92.05%; for `Cc1cc(NC(=O)[C@H]2CCCCN2C(=O)OC(C)(C)C)no1`: 12.93%.
In the case of `CCCc1cc(C(=O)N2CCC3(CCCN(CCO)C3=O)C2)cs1` (centres undefined), the “Percent Effect” value worked out at -0.6433%.
As to `CCSc1ncc(-c2cc(C3CC3)nc(N)c2C#N)cn1`, the “Percent Effect” value came to 99.54%.
As for `O=C(CO)N1CCN(C(=O)c2coc3ccccc23)CC1`, the figure is -5.618%; as for `O=C(O)[C@@H]1CN(Cc2cnc(C3CCCCC3)nc2)C[C@H]1C1CC1`, 0.2506%.
For `CC(C)N(C)Cc1cnc2n1CCN(C(=O)Cc1ccccn1)C2.O=C(O)C(F)(F)F.O=C(O)C(F)(F)F`, the “Percent Effect” value turned out to be 116.4%.
Regarding `COCCOC1CCN(C(C(=O)O)c2ccc3c(c2)OCO3)CC1` (centres undefined), the “Percent Effect” value was determined as 111.3%.
On to `COc1cccc2c1CCN(C(=O)NCCc1nccn1C)C2`, for which the “Percent Effect” value was 2.215%.
As for `Cc1ccoc1C(=O)N1C[C@@H]2COC[C@]2(CNS(C)(=O)=O)C1`, the figure is 15.9%.
As to `O=C(NCc1cc[nH]n1)NCC(c1ccc(F)cc1)N1CCOCC1` (centres undefined), the “Percent Effect” value is 5.34%.
For the compound `O=C(O)C[C@@H]1CCN(C(=O)c2cccs2)C[C@@H]1CCN1CCCCC1`, the “Percent Effect” value was found to be -8.603%.
As for `Cc1ccc2nc(CN3CCN(C4CCCC4)C(=O)C3)cc(O)c2c1`, the “Percent Effect” value was 1.578%.
As for `Cc1ccc2cc(CNCCN3CCCC3)c(=O)[nH]c2c1`, the “Percent Effect” value is recorded as 112.1%.
`CCN(CC)C(=O)c1ccc(-c2ccsc2)nc1C`: the “Percent Effect” value is 7.441%.
Turning to `Cc1cnn(CC2CCCCN2CC(=O)Nc2c(C)n[nH]c2C)c1` (centres undefined), the “Percent Effect” value was 8.734%.
The same measure for `O=C(NC(c1ccc(Cl)cc1)C(F)(F)F)c1nc(=O)[nH][nH]1` (centres undefined): -8.616%; for `CCCS(=O)(=O)NCCc1ncc(C)s1`: 113.4%; for `CCN1CC(C(=O)NCc2cccnc2-n2cccn2)CC1=O` (centres undefined): 124.7%.
In the case of `CCCN1CCC(N2CCN(c3cc(C)nc(C)c3)CC2)CC1`, the “Percent Effect” value is given as -11.77%.
Regarding `O=C(NCCOCC(F)(F)F)c1ccc(-c2ccco2)[nH]c1=O`, the “Percent Effect” value is reported as 3.056%.
As for `CC1CN(C)c2ccccc2CN1C(=O)NCc1ccon1` (centres undefined), the figure is 0.2534%; as for `CCN1CC2(CCN(Cc3nc(CSC)no3)CC2)CC1=O`, -1.733%; as for `CC1N(C)C(=O)COC12CCN(C(=O)Cc1ccsc1)CC2` (centres undefined), 1.71%.
Take `Cc1cnn(CC2CCCN2CC(=O)Nc2cc(C)on2)c1` (centres undefined): the “Percent Effect” value is given as 104.6%.
`Cc1cnn(CC2CCCN2C(=O)c2cc(C)nc3[nH]nc(C)c23)c1` (centres undefined): the “Percent Effect” value came out at 150.6%.
`CCCN1CCN(C(=O)c2cccnc2)CC1`: the “Percent Effect” value is listed as 10.45%.
The same measure for `CCNC(=O)NC(=O)CN1CCC(c2c[nH]c3ccc(OC)cc23)CC1`: -12.44%; for `CC(C)(C)c1ncc(C(=O)NCCSc2ccccn2)c(O)n1`: 2.392%; for `Cc1n[nH]c(C2CN(C(=O)c3ccc(Cl)o3)CCO2)n1` (centres undefined): -21.06%.
Take `Cn1cnnc1C1CCN(c2nc3ccccc3o2)CC1`: the “Percent Effect” value was -4.492%.
Turning to `Cc1ccccc1C(=O)N1C[C@@H]2C[C@@H](C)O[C@@H]2C1`, the “Percent Effect” value amounted to -6.005%.
Take `O=C(NCc1cnn2cccnc12)C1CC(=O)N(Cc2cccnc2)C1` (centres undefined): the “Percent Effect” value is on record as -5.518%.
Turning to `CCn1nc(C)c(CCNC(=O)c2cccc(-n3cccn3)c2)c1C`, the “Percent Effect” value is listed as -5.095%.
As for `CC(C)c1nc(CN2CCOC(Cn3cncn3)C2)cs1` (centres undefined), the “Percent Effect” value came to 78.62%.
`Cc1cc(N(C)C)nc(C2(C)CCCNC2)n1` (centres undefined): the “Percent Effect” value turned out to be 102.5%.
On to `Cn1ccc2c(-c3cc(N4CCOCC4)ncn3)ccnc21`, for which the “Percent Effect” value was 96.13%.
The same measure for `Cc1nc2n(n1)CC(NCc1ccccc1OCC(=O)N(C)C)CC2` (centres undefined): 1.473%; for `COCCCNC(=O)Cc1cc(-c2ccc(Cl)cc2)on1`: 18.42%.
Consider `O=C(N[C@@H]1CNCCC[C@H]1O)c1ccc(OCc2ccccc2)cc1`, for which the “Percent Effect” value amounted to -1.908%.
The same measure for `O=C(c1cnc(-c2noc3cc(N4CCCC4)ccc23)s1)N1CCCC1`: 0.8579%; for `CC(C)c1nccn1-c1cccc(C2CCN(C)CC2)n1`: 4.105%.
Turning to `COCCCNC(=O)CN(C)C(=O)c1cc(C)sc1C`, the “Percent Effect” value is recorded as -3.68%.
`Cc1n[nH]c(C)c1CNCC(O)c1cccc(Cl)c1.Cl` (centres undefined): the “Percent Effect” value is recorded as 7.117%.
Regarding `O=C(O)C(F)(F)F.O=C1CC(c2ccncc2)C2(CCN(C(=O)NC3CC3)CC2)N1` (centres undefined), the “Percent Effect” value stood at -11.64%.
In the case of `CC(C)(C#N)C(=O)N1CCCC(c2cc(C(F)(F)F)[nH]n2)C1` (centres undefined), the “Percent Effect” value is recorded as -7.065%.
The same measure for `CCNC(=O)C1CCCN(Cn2nc(C(C)(C)C)ccc2=O)C1` (centres undefined): 2.332%; for `COc1ccc(N2CCN(Cc3nc(CSC)no3)C(C)C2=O)cc1` (centres undefined): 106.8%.
As to `CNS(=O)(=O)c1cccc(CNC(=O)NCC2CCOC2)c1` (centres undefined), the “Percent Effect” value is reported as -2.881%.
As to `CCn1c(C)cc(C(=O)NCc2cccc(S(=O)(=O)NC)c2)c1C`, the “Percent Effect” value is listed as -0.4884%.
For `Cn1c(C(=O)N2CCC(C3OCCO3)CC2)c(Cl)c2ccccc21`, the “Percent Effect” value was 4.597%.
Turning to `CC(c1nnc(-c2ccccc2)o1)N1CCC(Nc2ccccc2)CC1` (centres undefined), the “Percent Effect” value is recorded as 109.3%.
`O=C(C1CCC2(CCN(Cc3cccnc3)CC2)CO1)N1CCCC1.O=C(O)C(F)(F)F.O=C(O)C(F)(F)F` (centres undefined): the “Percent Effect” value was 90.21%.
With `CN(Cc1csc2ccccc12)C(=O)NC1CCS(=O)(=O)C1` (centres undefined), the “Percent Effect” value worked out at -6.965%.
As for `COCC1CN(Cc2ccncc2)Cc2nn(CC3CC3)cc21.O=C(O)C(F)(F)F.O=C(O)C(F)(F)F` (centres undefined), the figure is -9.02%; as for `C[C@@H]1CN(S(=O)(=O)c2ccc(F)cc2Cl)C[C@]1(C)O`, 2.252%.
The same measure for `Cc1cc(C(=O)NCCc2cn3nc(C)sc3n2)c(C)o1`: -4.861%.
Consider `O=C(CC1CN(Cc2ccccc2)CCO1)NC1CCCC1` (centres undefined), for which the “Percent Effect” value is 4.16%.
As for `CCn1nc(C)c(S(=O)(=O)Nc2cccc(C(=O)O)c2C)c1C`, the “Percent Effect” value came out at -0.6024%.
As for `CC(=O)N(C)c1nc(Cn2nnnc2C(C)C)cs1`, the “Percent Effect” value is 102.4%.
As for `O=C(N1CCC(Oc2ccncc2)C1)C1(c2ccc(F)cc2)CC1` (centres undefined), the figure is -3.796%; as for `COc1ccnc(N2CCC(=O)N(CC3CC3)C(C(C)C)C2)n1` (centres undefined), -66.14%.
As for `CC(C)C(=O)N1CCC(c2c(C(N)=O)sc3ccccc23)C1` (centres undefined), the figure is 99.6%.
In the case of `Cc1ccc(N2CCC3(CCCN(C(=O)c4cccnc4)C3)C2)nn1.O=C(O)C(F)(F)F` (centres undefined), the “Percent Effect” value was -9.172%.
Turning to `CN(C(=O)c1cc(Cl)c[nH]1)C1CCN(c2ccccn2)CC1`, the “Percent Effect” value was -4.084%.
Turning to `CCc1c(O)nc(SC(C)CC)n(-c2ccccc2)c1=O` (centres undefined), the “Percent Effect” value is listed as -9.121%.
The same measure for `CCS(=O)(=O)N1C[C@H]2CN(c3cnn(C)c3)C(=O)[C@H]2C1`: -14.71%; for `CCn1cc(NC(=O)NCC(O)c2ccccc2)cn1` (centres undefined): -11.2%; for `COc1ccc(SC(C)C(=O)N2CCC(NC(=O)C3CC3)CC2)cc1` (centres undefined): -11.29%.
In the case of `Fc1ccccc1C(CNc1ccncn1)N1CCCC1` (centres undefined), the “Percent Effect” value is recorded as 123.2%.
Regarding `CN(Cc1noc(C2CC2)n1)C1CCN(CCn2cc(C#N)cn2)C1` (centres undefined), the “Percent Effect” value came out at 90.88%.
Consider `O=C1CCCN1Cc1ncn2c1CN(C(=O)C1CC=CC1)CCC2`, for which the “Percent Effect” value came out at 99.96%.
Regarding `CN(CCO)Cc1nnc(C2CCN(C(=O)C(C)(C)C)CC2)n1C`, the “Percent Effect” value worked out at 1.717%.
For `COCCC(=O)N1C[C@H]2CC[C@@H]1CN(C1Cc3ccccc3C1)C2`, the “Percent Effect” value was 12.41%.
In the case of `CN(C)CC(=O)N1CCC2(CCN(Cc3ccccn3)C2=O)C1` (centres undefined), the “Percent Effect” value was -12.92%.
As for `CN(C(=O)c1ccccc1NCC(=O)O)C(C1CC1)C1CC1`, the figure is 114.3%.
In the case of `c1sc(C2CCCC2)nc1CN1CCn2c(nnc2C2CC2)C1`, the “Percent Effect” value was found to be -0.3735%.
Consider `CCOC1CC2(CCN(c3cnccn3)CC2)c2ccccc21` (centres undefined), for which the “Percent Effect” value is recorded as 15.96%.
`Cc1cc2c(=O)n(CCSc3cnn[nH]3)cnc2s1`: the “Percent Effect” value is given as 114.6%.
As to `Cc1nccn1CC1CCCN(C(=O)c2cnn(C)c2)C1` (centres undefined), the “Percent Effect” value was 93.77%.
As for `O=C(O)C(F)(F)F.c1cc(CN2C[C@H](OCC3CCOCC3)[C@H]3COC[C@H]32)cs1`, the figure is 93.96%.
For `O=C(Nc1ccccc1)c1ccc2c(c1)C1(CCCCC1)CN2.O=C(O)C(F)(F)F`, the “Percent Effect” value was determined as 15.72%.
Turning to `CN(CC(=O)NC(C)(C)C)Cc1cccc2c1OCCO2`, the “Percent Effect” value is reported as -43.12%.
As to `Cc1ccc(NC(C)C(=O)NCc2cccs2)cc1Cl` (centres undefined), the “Percent Effect” value is -17.21%.
`CC(C)C(C(=O)NCc1ccccc1-n1cccn1)N(C)C` (centres undefined): the “Percent Effect” value was -20.85%.
For the compound `CC(=O)N1CCC(c2nccnc2Nc2ncc(C)s2)CC1`, the “Percent Effect” value was determined as 69.11%.
As to `N#CC(NC(=O)CC1CCSCC1)c1cnn(-c2ccccc2)c1` (centres undefined), the “Percent Effect” value was -2.178%.
As for `O=C(C(NCc1cccc(F)c1F)c1ccccc1)N1CCOCC1` (centres undefined), the figure is -0.9973%.
In the case of `CCC(C(=O)NCCc1ccn(-c2ccccc2)n1)N1CCCC1=O` (centres undefined), the “Percent Effect” value is reported as 2.511%.
For the compound `COCC(=O)NS(=O)(=O)c1ccc(F)c(F)c1`, the “Percent Effect” value is recorded as -13.69%.
